# Inconclusive results are not listed. Entries that show only a call come without a potency. Calls of active or inactive are those of the source. The call rests on the fitted dose curve; in most records, active means well fitted activation curve with a large enough effect in the signal ratio in the repeat runs (not every such curve was filed as active); inconclusive means weak or mixed curves; inactive means flat fitted curve, though single readings scatter; the % refers to the signal ratio.
# Test: p53 small molecule agonists, cell-based qHTS assay (AID 1963582)
# Conditions: HCT-116 p53RE-bla reporter, beta-lactamase FRET ratio, 16 h; series mostly up to 66 µM
# Text: National Center for Advancing Translational Sciences [NCATS]
# Division of Preclinical Innovation [DPI]
# U.S. Environmental Protection Agency [EPA]
# National Institutes of Environmental Health Sciences [NIEHS]
# National Toxicology Program [NTP]
# U.S. Food and Drug Administration [FDA]
# p53, a tumor suppressor protein, is activated following cellular insult, including DNA damage and other cellular stresses. The activation of p53 regulates cell fate by inducing DNA repair, cell cycle arrest, apoptosis, or cellular senescence. The activation of p53, therefore, is a good indicator of DNA damage and other cellular stresses. […] The activation of the reporter gene under culture conditions can be detected by fluorescence intensity. This cell line was used to screen the Tox21 10K compound library in a 1536-well plate format and to identify agonists that activate the p53 signaling pathway.
# Tox21 Assay Protocol Summary:
# The p53RE-bla cells were dispensed at 4,000 cells/5 ul/well in 1536-well black wall/clear bottom plates using a Multidrop dispenser. After the assay plates were incubated at a 37 C/5% CO2 incubator for 5 hours, 23 nL of compounds dissolved in DMSO, positive controls or DMSO only was transferred to the assay plate by a pin tool. The plates were incubated at 37 C for 16 hours. After 1 uL of LiveBLAzerTM B/G FRET substrate was added using a Flying Reagent Dispenser, the plates were incubated at room temperature for 2 hours, and fluorescence intensity was measured by an Envision plate reader.
# Potency means the concentration at half of the fitted maximal effect.
row,SMILES,Potency
1,CN1CC[C@]23c4c5ccc(O)c4O[C@H]2[C@@H](O)CC[C@H]3[C@H]1C5,inactive
2,Nc1ccc(Br)cc1,inactive
3,O=[N+]([O-])c1cc(Cl)c(Cl)c(Cl)c1,inactive
4,Cc1coc2c1CCC(C)C2 (stereo not given),inactive
5,CCCCOC(=O)c1ccccc1C(=O)OCCCC,inactive
6,CCOC(=O)CC(SP(=S)(OC)OC)C(=O)OCC (stereo not given),inactive
7,C=CC(=O)OCCCCCC(C)C,inactive
8,N#CCc1ccccc1,inactive
9,CCOP(=S)(OCC)Oc1ccc([N+](=O)[O-])cc1,inactive
10,CCCCOP(=O)(CCCC)OCCCC,inactive
11,CC(C)(C)C(O)(CCc1ccc(Cl)cc1)Cn1cncn1 (stereo not given),inactive
12,CCCCCON=O,inactive
13,Cc1ccc2c(c1N)C(=O)c1ccccc1C2=O,inactive
14,CCNc1nc(NCC)nc(SC)n1,inactive
15,CCOP(=S)(OCC)Oc1cnc2ccccc2n1,inactive
16,CCOP(OCC)OCC,inactive
17,CC1CCC(=O)O1 (stereo not given),inactive
18,C=C1CC[C@@]2(O)[C@H]3Cc4ccc(O)c5c4[C@@]2(CCN3CC2CC2)[C@H]1O5,inactive
19,Nc1cccc2ccccc12,inactive
20,COc1ccc(C(CN(C)C)C2(O)CCCCC2)cc1 (stereo not given),inactive

row,SMILES,Potency
1,COCC(=O)N(c1c(C)cccc1C)[C@H](C)C(=O)OC,inactive
2,CN(C)c1ccc(C(=O)c2ccc(N(C)C)cc2)cc1,11.4 µM (active)
3,CCOP(=S)(OCC)OP(=S)(OCC)OCC,inactive
4,Nc1nc(=S)[nH][nH]1,inactive
5,CC(=O)[C@H]1CC[C@H]2[C@@H]3CC[C@H]4C[C@](C)(O)CC[C@]4(C)[C@H]3CC[C@]12C,inactive
6,CCCCC(CC)COC(=O)c1ccc(C(=O)OCC(CC)CCCC)c(C(=O)OCC(CC)CCCC)c1 (stereo not given),inactive
7,CCc1cccc(C)c1N(C(=O)CCl)C(C)COC (stereo not given),inactive
8,BrCC(Br)c1ccccc1 (stereo not given),inactive
9,O=C=NC1CCCCC1,inactive
10,C[C@]12CC[C@H]3[C@@H](CCC4=CC(=O)CC[C@@H]43)[C@@H]1CC[C@@H]2O,inactive
11,CCCCOCC1CO1 (stereo not given),inactive
12,Cn1c(N)nc2c3cccnc3ccc21,inactive
13,C=CC(=O)OCC(C)C,inactive
14,ClC1(Cl)C2(Cl)C3(Cl)C4(Cl)C(Cl)(Cl)C5(Cl)C3(Cl)C1(Cl)C5(Cl)C24Cl (stereo not given),inactive
15,CC1CC(CC2CCC(N)C(C)C2)CCC1N (stereo not given),inactive
16,NCC(O)c1ccc(O)cc1 (stereo not given),inactive
17,NNC(=S)NN,inactive
18,CC(C)OS(C)(=O)=O,inactive
19,C=CC=O,inactive
20,CCN(N=O)C(N)=O,inactive

# Reference: PubChem BioAssay (Tox21)
